BJeLR viability = MLPCN primary cell-based screen for lethality selective to Ras in HRASV12 cells. inhibition, % (no concentration beside the values). AID 1554, 2009. BJeLR (HRASV12) viability, CellTiter-Glo ATP luminescence, 48 h. 300,000 compounds, 0.17% hits; in the data active = inhibition above about 50%; inconclusive = no clear call, values can overlap the other calls
BoNT-F LC inh = BoNT/F light chain protease inhibitors, primary screen, biochemical, flow cytometry, MLPCN library. Botulinum neurotoxin type F light chain protease (Clostridium botulinum). Multiplex microsphere protease cleavage assay. inhibition, % at 10 µM. 360,000 compounds, 0.22% hits. AID 588497, 2011; in the data active = inhibition above about 35%, passing the limit was not always enough; inconclusive = no clear call, values can overlap the other calls; note: plate controls were buffer without enzyme for full effect and enzyme alone for no effect
Bead autofluor = compound fluorescence in toxin protease inhibitor counterscreen; 360,000 compounds, 3.1% hits; fluorescence intensity (concentration not given with the values); compound autofluorescence counterscreen, microsphere flow cytometry; active compounds read high; in the data active = fluorescence intensity above about 16000; inconclusive = no clear call, values can overlap the other calls
Anthrax LF inh2 = Bacillus anthracis LF protease inhibitors, primary screen, biochemical, multiplex microsphere, MLPCN library | multiplex microsphere protease cleavage assay | 360,000 compounds, 0.12% hits | AID 588501, 2011 | Lethal factor (Bacillus anthracis), P15917 | inhibition, % at 10 µM; note: plate controls were buffer without enzyme for full effect and enzyme alone for no effect
BoNT-A LC inh2 = BoNT/A light chain protease inhibitors, primary screen, biochemical, flow cytometry, MLPCN library; inhibition, % at 10 µM; 360,000 compounds, 0.17% hits; Botulinum neurotoxin type A light chain protease (Clostridium botulinum A str. ATCC 3502); multiplex microsphere protease substrate cleavage; AID 588499, 2011; note: plate controls were buffer without enzyme for full effect and enzyme alone for no effect
* marks the source's active call; other numbers are inactive results; ? = inconclusive; · = no result shown. Rows were chosen to be rich in hits. Some 3.5% of all compounds tested hit in one or more screens of this group. Cut-off read from the data, not from the text of the source, unless noted: active = inhibition above about 30%; inconclusive = no clear call, values can overlap the other calls; inactive = below that.

SMILES	BJeLR viability	BoNT-F LC inh	Bead autofluor	Anthrax LF inh2	BoNT-A LC inh2
CCOCc1nnc(NC(=O)COC)s1	4.9	-4.1	23993*	-0.7	-1.8
O=C(CN1CCCCCC1)N1c2ccccc2C=Cc2ccccc21	3.2	2.0	19591*	0.7	?
CC(=O)Oc1ccc(OC(C)=O)c2c1CC1(C)OC1(C)C2 (stereo unspecified)	·	0.6	3582	0.4	0.4
O=C(COC(=O)c1ccc(-n2cnnn2)cc1)c1ccc(Br)cc1	·	0.1	4969	3.0	-1.2
COc1ccc(C(=O)NCc2ccc3c(c2)OCO3)cc1	-18.8	-3.0	4493	-1.8	-0.2
COc1ccc(OC)c(C2=Nn3c(nnc3-c3cccc(OC(C)C)c3)SC2)c1	-3.8	-5.4	16655*	-14.7	-1.2
COc1ccc(N2CCN(C(=O)CN=C3NS(=O)(=O)C(c4ccc(C)cc4)=C3C)CC2)cc1	·	-1.0	17288*	-0.3	-2.8
CS(=O)(=O)N1CCCCC1c1cc(C(=O)NCc2ccc(Cl)c(Cl)c2)no1 (stereo unspecified)	·	-5.1	3502	-5.1	0.0
C[C@H]1CN([C@@H](C)CO)C(=O)CCCn2cc(nn2)CO[C@@H]1CN(C)C(=O)Nc1cccc(F)c1	·	-1.0	3707	-3.4	-0.3
COc1ccc(-n2cnnc2SCC(=O)N(C)C2CCS(=O)(=O)C2)cc1 (stereo unspecified)	0.6	-2.8	23013*	-2.5	-0.5
CC(C)(C)C(=O)COC(=O)c1cccc(NC(=O)c2ccco2)c1	-2.8	0.6	23138*	-2.6	0.9
CC(C)C(=O)c1cn(CC(=O)N2CCCc3ccccc32)c2ccccc12	-10.0	0.9	23272*	-2.0	?
O=c1[nH]c2cc3c(cc2cc1C(c1nnnn1C1CCCC1)N1CCSCC1)OCCO3 (stereo unspecified)	8.2	-0.5	8220	-4.3	0.3
CC(=O)Nc1ccc(NC(=O)c2ccccc2N(Cc2ccccc2)S(C)(=O)=O)cc1	-3.6	?	3828	14.1	-4.6
O=C(Nc1ccccc1)C1=C[C@H](c2coc3ccccc3c2=O)C[C@H](OCCCCO)O1	-8.5	0.3	4236	2.3	0.3
O=S(=O)(c1cccc2nsnc12)N1CCc2ccccc2C1	4.8	6.6	21361*	-4.1	?
CCOc1ccc(-c2noc(CCC(N)=O)n2)cc1OCC	6.0	-3.9	21943*	-2.0	-3.0
CCOc1ncccc1C(=O)NCC(c1ccccc1)N(C)C (stereo unspecified)	-3.1	3.4	5244	-1.1	1.8
N#CCCCSc1ncccc1-c1nc2ccccc2[nH]1	·	1.4	19935*	-5.3	1.5
CN1CCN(c2ccc([N+](=O)[O-])c(N/N=C3\CN4CCC3CC4)c2)CC1	·	-4.2	20912*	-2.5	-1.3
COc1ccccc1N1CCN(S(=O)(=O)c2cccc(F)c2)CC1	-3.2	-1.9	22849*	-2.5	-1.1
Nc1ccn(C2OC(CCl)C(O)C2O)c(=O)n1 (stereo unspecified)	·	-0.2	3581	-5.5	-0.6
COc1ccc(NC(=O)C/C(C)=N/NC(=O)c2cccs2)c([N+](=O)[O-])c1	0.9	11.6	3099	-7.4	-0.9
Cc1cc(C)c2nc3sc(=Cc4ccc(-c5ccccc5C(=O)O)o4)c(=O)n3c2c1	·	6.5	3590	6.4	0.1
COc1cc(C(=O)Nc2cc(-c3ccccc3)[nH]n2)cc(OC)c1OC	0.2	1.1	20197*	-15.4	?
SMILES	BJeLR viability	BoNT-F LC inh	Bead autofluor	Anthrax LF inh2	BoNT-A LC inh2
O=C(NC1(C(F)(F)F)N=C2SCCN2C1=O)c1ccccc1 (stereo unspecified)	-3.4	-2.8	24460*	-4.5	-1.5
CC(=O)NC12CC3CC(CC(CC(=O)O)(C3)C1)C2	-3.8	5.3	21352*	1.3	3.4
CCN(CC)C(=O)C1=C(C)N(CCCOC)C(=O)C(CC(=O)NCc2ccco2)C1 (stereo unspecified)	·	-2.9	3576	-2.6	0.5
CCOC(=O)c1ccc(NC(=O)Nc2cc(C)on2)cc1	1.3	0.9	16267*	-2.8	-0.2
CC(=NCc1cccnc1)c1c(O)n(C2CCCCC2)c(=O)[nH]c1=O	9.0	-0.7	22369*	-1.6	?
COc1ccc(-c2coc3c(C(=O)Nc4cccnc4)cccc23)c(C)c1	·	2.1	3593	-3.5	-0.1
CC1CCN(C(=O)CSc2nc(N)cc(N)n2)CC1	·	-5.2	23394*	-2.1	-3.2
CC(C)(C)NC(=O)CSc1nc(-c2ccccc2)c(-c2ccccc2)[nH]1	5.4	0.5	23364*	-13.4	0.1
Cc1nn(CCc2n[nH]c(=S)n2-c2ccc(F)cc2)c(C)c1[N+](=O)[O-]	2.4	-2.2	10625	-4.8	-0.2
O=c1cc(N2CCN(c3ccccc3)CC2)[nH]c(=O)n1Cc1ccc(F)cc1	1.9	-12.0	5253	-16.7	-0.3
C[C@H]1CN([C@@H](C)CO)C(=O)CCCn2nncc2CO[C@@H]1CN(C)S(=O)(=O)c1ccc(-n2cccn2)cc1	·	-4.3	2744	-3.2	0.6
Cc1ccc(-c2cc3c(N=O)c4ccccc4c-3n[nH]2)cc1	69.8*	-3.9	2452	-1.8	0.3
COc1ccc(NC(=O)CN2CCC3(O)CCCCC3C2c2ccccc2OC)cc1 (stereo unspecified)	0.6	·	·	·	·
CCOC(=O)c1ccc(N2C(=O)c3n[nH]c(C)c3C2c2ccc(OC)cc2)cc1 (stereo unspecified)	-11.2	-4.0	4388	-11.3	-0.5
Cc1ccc(-n2ncc3c(N4CCC(C(N)=O)CC4)ncnc32)c(C)c1	2.7	0.2	23419*	2.0	0.3
Cc1cccc(NC(=O)CSc2nnc(-c3ccccc3C)o2)c1	1.6	1.3	18972*	-4.4	2.2
CN(Cc1nc2ccccc2c(=O)[nH]1)C(=O)c1ccc(S(=O)(=O)N(C)C)cc1	-9.4	1.1	20390*	0.7	1.2
COc1ccc(-n2c(C)cc(-c3csc(N)n3)c2C)cc1	7.9	-66.7	1756	-8.8	5.5
O=C(NCCc1ccccc1F)C1CCCN1S(=O)(=O)c1ccc2ccccc2c1 (stereo unspecified)	-6.6	-3.0	20558*	-4.1	0.2
Cc1ccc(-n2c(N)c(C(N)=O)sc2=S)c(C)c1	0.0	1.2	18506*	-0.5	3.2
Cc1cccc2cc(C(c3nnnn3Cc3ccccc3)N3CCN(C)CC3)c(=O)[nH]c12 (stereo unspecified)	3.0	1.1	19831*	-0.1	1.0
Cc1cc2cc(CNC(=O)c3ccco3)ccc2n1C	8.7	-56.6	4270	-17.5	27.9
C=CCN1C(=O)C2(c3ccccc31)C1CCCC=C1C(C#N)=C(N)C2(C#N)C#N (stereo unspecified)	-0.3	3.4	9585	0.4	0.0
COCCNC(=O)CSc1nc2ccc(N3CCOCC3)cc2c(=O)n1Cc1ccc(OC)cc1	-7.0	10.6	4256	-1.3	1.5
CN(C)C(=O)c1cccc(-c2cccc(-c3nc(C(=O)NCc4ccccc4)cc4c3[C@@H](CCO)N(S(=O)C(C)(C)C)C4)c2)c1 (stereo partly specified)	·	-2.0	5531	0.9	-0.4
COc1ccc(-c2csc(N(Cc3ccco3)C(=O)c3cccs3)n2)cc1	9.5	-8.2	4258	-10.1	-1.0
O=[N+]([O-])c1ccccc1OCCCn1cnc2ccccc21	-11.9	2.7	4114	5.0	0.5
